In PubChem BioAssay (Tox21) one finds Potency and outcome data, which are given here for 8 molecules.

Inconclusive results are not listed. The source made the active and inactive calls. Unless noted, calls come from the whole dose curve; as a rule, active = well fitted curve in the direction sought with a large enough effect in the repeat runs; inconclusive = weak or mixed curves; inactive = no such curve, though single readings can be large; an effect the other way counts as inactive or inconclusive.

A short description of assay [1]: qHTS assay to test for compound auto fluorescence at 535 nm (green) in HEK293 cells (AID 720680). For orientation: In qHTS, concentration-response curves come from the screen itself.
The nature of assay [2]: qHTS assay to test for compound auto fluorescence at 460 nm (blue) in HEK293 cell free culture (AID 720681). An outline of the steps: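 Compounds were added to cell-free DMEM with 10% FBS and fluorescence read directly. The blue channel used 405 nm excitation and 460 nm emission, with triamterene as the reference fluorophore.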
A short description of assay [3]: qHTS assay to test for compound auto fluorescence at 535 nm (green) in HEK293 cell free culture (AID 720682). An outline of the steps: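 Steps: dispense DMEM/10% FBS into empty wells; pin in compound or DMSO; measure fluorescence at 485/535 nm. Values are fluorescein equivalents.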
Assay [4] is described as follows: qHTS assay to test for compound auto fluorescence at 590 nm (red) in HEK293 cell free culture (AID 720683). The method, boiled down:
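Cell-free wells of DMEM with 10% FBS received compound, and intrinsic fluorescence was read at excitation/emission 540/590 nm. Values expressed as equivalence to Rose Bengal sodium.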

Assay [5] can be described thus: qHTS assay to test for compound auto fluorescence at 590 nm (red) in HepG2 cell free culture (AID 720684). The method, boiled down:
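Rose Bengal sodium served as the reference for red signal. Test compounds were dispensed into serum-containing MEM (10% FBS) without cells, and plates were read at 540/590 nm.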

Assay [6] in a line: qHTS assay to test for compound auto fluorescence at 535 nm (green) in HepG2 cell free culture (AID 720686).
Assay [7] can be described thus: qHTS assay to test for compound auto fluorescence at 460 nm (blue) in HepG2 cells (AID 720687). An outline of the steps:
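HepG2 cells in MEM with 10% FBS, attached overnight at 37 C, were exposed to compound or DMSO for 1 hr at 37 C, 5% CO2. Blue fluorescence was read at 405/460 nm, with triamterene as reference fluorophore.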

Assay [8] deals with Glucocorticoid receptor (Homo sapiens) (UniProt P04150). The assay can be described thus: qHTS assay to identify small molecule agonists of the glucocorticoid receptor (GR) signaling pathway (AID 720691; active = well fitted activation curve with a large enough effect in the signal ratio in the repeat runs, not every such curve was filed as active; the % refers to the signal ratio; note: potency is the fitted concentration of half-maximal effect). The note with it: GR-bla HeLa, beta-lactamase reporter ratio, 18 h; activation: at 62.4 µM (top of the series). An outline of the steps: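 Measures GR pathway activation through a GRE-beta-lactamase reporter stably integrated in HeLa cells, with 18 h compound treatment at 37 C and fluorescence detection using a FRET substrate.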
Glucocorticoid receptor (Homo sapiens), sequence (P04150 whole entry, looked up): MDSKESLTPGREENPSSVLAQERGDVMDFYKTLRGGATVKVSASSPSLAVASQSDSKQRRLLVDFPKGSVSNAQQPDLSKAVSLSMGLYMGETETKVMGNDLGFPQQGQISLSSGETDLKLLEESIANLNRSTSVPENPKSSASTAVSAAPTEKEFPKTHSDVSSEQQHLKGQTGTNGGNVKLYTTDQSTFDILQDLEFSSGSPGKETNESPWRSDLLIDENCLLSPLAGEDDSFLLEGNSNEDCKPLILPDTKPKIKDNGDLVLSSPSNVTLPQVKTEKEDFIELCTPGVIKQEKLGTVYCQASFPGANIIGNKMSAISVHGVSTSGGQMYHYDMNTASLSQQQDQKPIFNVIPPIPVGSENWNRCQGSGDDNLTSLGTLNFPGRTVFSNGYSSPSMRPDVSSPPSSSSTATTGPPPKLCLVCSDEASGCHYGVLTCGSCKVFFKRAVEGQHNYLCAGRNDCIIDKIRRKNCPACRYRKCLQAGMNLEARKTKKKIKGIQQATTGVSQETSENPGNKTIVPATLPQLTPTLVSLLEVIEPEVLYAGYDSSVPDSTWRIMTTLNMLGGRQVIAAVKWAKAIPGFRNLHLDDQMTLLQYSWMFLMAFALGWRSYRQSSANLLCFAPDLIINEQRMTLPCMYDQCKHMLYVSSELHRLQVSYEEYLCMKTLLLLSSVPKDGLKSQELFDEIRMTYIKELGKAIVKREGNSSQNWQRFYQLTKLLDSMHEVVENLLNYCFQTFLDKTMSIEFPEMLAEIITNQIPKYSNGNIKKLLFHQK

Assay [9] is described as follows: qHTS assay to identify small molecule antagonists of the glucocorticoid receptor (GR) signaling pathway - cell viability counter screen (AID 720693). Note: nearly all actives have a fitted effect of over 55% in size.
Assay [10] can be described thus: qHTS assay for identifying genotoxic compounds that show differential cytotoxicity against isogenic chicken DT40 cell lines with known DNA damage response pathways - wild type cell line (AID 743012). Note: nearly all actives have a fitted effect of over 60% in size. Note: potency is the fitted concentration of half-maximal effect. An outline of the steps:
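Endpoint: CellTiter-Glo luminescence, 30 min RT. Cells: wild type DT40, 300/well. Exposure: compounds in DMSO, 40 h, 37 C/5% CO2, after ~0.5 h pre-incubation.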

A short description of assay [11]: qHTS assay for identifying genotoxic compounds that show differential cytotoxicity against isogenic chicken DT40 cell lines with known DNA damage response pathways - Rad54/Ku70 mutant cell line (AID 743015). Note: nearly all actives have a fitted effect of over 60% in size. Note: potency is the fitted concentration of half-maximal effect.
Assay [12] in a line: qHTS assay to identify small molecule antagonists of the androgen receptor (AR) signaling pathway - cell viability counter screen (AID 743033; note: nearly all actives have a fitted effect of over 45% in size; note: potency is the fitted concentration of half-maximal effect).
Assay [13] concerns the target Androgen receptor (Homo sapiens) (UniProt P10275). Kind of assay: qHTS assay to identify small molecule antagonists of the androgen receptor (AR) signaling pathway (AID 743035; active = well fitted inhibition curve with a large enough effect in the signal ratio in the repeat runs, not every such curve was filed as active; the % refers to the signal ratio). The method, boiled down: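 R1881 agonist challenge of a HEK293 UAS-beta-lactamase AR reporter line in the presence of compound (16 h, 37C); signal taken as FRET fluorescence after 2 h with LiveBLAzer B/G substrate at room temperature.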

The target is the same in assay [14]. The assay can be described thus: qHTS assay to identify small molecule agonists of the androgen receptor (AR) signaling pathway (AID 743036; active = well fitted activation curve with a large enough effect in the signal ratio in the repeat runs, with a control signal flat, not every such curve was filed as active; the % refers to the signal ratio). The method, boiled down:
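Reporter line: GeneBLAzer AR-UAS-bla-GripTite (HEK293). Steps: plate cells, 4 h rest, add compounds, 16 h at 37C, add LiveBLAzer B/G substrate, 2 h at RT, read fluorescence.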

Assay [15] shares this target. The assay can be described thus: qHTS assay to identify small molecule agonists of the androgen receptor (AR) signaling pathway using the MDA cell line (AID 743040; note: nearly all actives have a fitted effect of over 20% in size). The method, boiled down:
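Luciferase read-out, ONE-Glo, 30 min RT. Cells: MDA-kb2 AR-luc, MMTV promoter with AR and GR response elements. Compound exposure 16 h, 37C, 0% CO2, after 5 h pre-incubation. qHTS agonist mode.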

Assay [16] in a line: qHTS assay to identify small molecule antagonists of the androgen receptor (AR) signaling pathway using the MDA cell line - cell viability counter screen (AID 743041; note: nearly all actives have a fitted effect of over 45% in size; note: potency is the fitted concentration of half-maximal effect). The method, boiled down: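 Cytotoxicity counter screen: MDA-kb2 AR-luc cells, compound + R1881, 16 h, 37C, 0% CO2; CellTiter-Fluor added at 15.5 h, fluorescence read after 30 min.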
Assay [17] deals with Androgen receptor (Homo sapiens) (UniProt P10275). Kind of assay: qHTS assay to identify small molecule antagonists of the androgen receptor (AR) signaling pathway using the MDA cell line (AID 743042; note: nearly all actives have a fitted effect of over 55% in size). An outline of the steps:
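MDA-kb2 breast carcinoma cells carrying MMTV-luciferase (AR/GR responsive) were co-treated with compounds and the agonist R1881 for 16 h at 37C. Inhibition read as ONE-Glo luminescence; CellTiter-Fluor fluorescence measured in parallel for cytotoxicity.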

Assay [18] in a line: qHTS assay for identifying genotoxic compounds that show differential cytotoxicity against isogenic chicken DT40 cell lines with known DNA damage response pathways - Rev3 mutant cell line (AID 743014). Note: nearly all actives have a fitted effect of over 55% in size. Note: potency is the fitted concentration of half-maximal effect.
Assay [19] in a line: qHTS assay to test for compound auto fluorescence at 460 nm (blue) in HepG2 cell free culture (AID 720685). An outline of the steps:
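Cell-free plates of MEM plus 10% FBS received 23 nL compound or DMSO vehicle; blue-channel (405/460 nm) intensity scored against triamterene as reference fluorophore.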

Assay [20] concerns the target Glucocorticoid receptor (Homo sapiens) (UniProt P04150). Kind of assay: qHTS assay to identify small molecule antagonists of the glucocorticoid receptor (GR) signaling pathway (AID 720692; active = well fitted inhibition curve with a large enough effect in the signal ratio in the repeat runs, not every such curve was filed as active; the % refers to the signal ratio). An outline of the steps:
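Tox21 10K library screened in concentration-response for blockade of dexamethasone (5 nM final)-induced GRE-bla reporter activity in HeLa cells; 18 h treatment, fluorescence read.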

Androgen receptor (Homo sapiens), sequence (P10275 whole entry, looked up): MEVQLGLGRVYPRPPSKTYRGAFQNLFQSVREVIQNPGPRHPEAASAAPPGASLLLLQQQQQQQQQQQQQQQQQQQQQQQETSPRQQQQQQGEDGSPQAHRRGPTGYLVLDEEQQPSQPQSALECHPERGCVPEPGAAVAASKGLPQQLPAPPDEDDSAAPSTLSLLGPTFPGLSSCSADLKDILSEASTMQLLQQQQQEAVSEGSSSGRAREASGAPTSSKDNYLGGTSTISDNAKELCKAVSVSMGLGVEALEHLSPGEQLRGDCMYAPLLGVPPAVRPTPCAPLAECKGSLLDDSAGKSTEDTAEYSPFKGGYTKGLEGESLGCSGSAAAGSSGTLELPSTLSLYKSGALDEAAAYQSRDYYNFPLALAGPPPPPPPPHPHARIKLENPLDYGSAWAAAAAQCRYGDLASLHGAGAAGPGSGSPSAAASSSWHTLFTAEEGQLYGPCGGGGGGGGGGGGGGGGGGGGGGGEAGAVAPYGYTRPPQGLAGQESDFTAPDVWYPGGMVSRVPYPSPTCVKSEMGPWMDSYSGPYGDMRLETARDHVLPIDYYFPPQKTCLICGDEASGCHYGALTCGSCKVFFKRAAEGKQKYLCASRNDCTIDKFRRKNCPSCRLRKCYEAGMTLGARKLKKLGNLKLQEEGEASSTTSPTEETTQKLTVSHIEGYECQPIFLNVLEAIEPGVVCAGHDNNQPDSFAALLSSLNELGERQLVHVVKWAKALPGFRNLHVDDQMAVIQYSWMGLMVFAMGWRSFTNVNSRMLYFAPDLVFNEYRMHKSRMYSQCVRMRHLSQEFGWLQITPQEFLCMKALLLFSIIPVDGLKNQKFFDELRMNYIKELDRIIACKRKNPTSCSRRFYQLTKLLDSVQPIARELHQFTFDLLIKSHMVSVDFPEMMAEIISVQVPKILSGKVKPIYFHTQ

As for `CC[C@H]1NC(=O)[C@@H](NC(=O)c2ncccc2O)[C@@H](C)OC(=O)[C@H](c2ccccc2)NC(=O)[C@@H]2CC(=O)CCN2C(=O)[C@H](Cc2ccccc2)N(C)C(=O)[C@@H]2CCCN2C1=O`, the Potency entry in [1], in assay [2], in assay [3], in assay [4], in assay [5] and in [6] was “inactive” each time. For the same molecule, the Potency entry in assay [8], in [9], in assay [10], in assay [11], in [12] and in [13] was “inactive” throughout. The Potency entry in [14], in [15], in assay [16] and in [17] was “inactive” throughout. In addition, the call in assay [7] was inactive.

For `CC[C@@H](C(=O)[C@@H](C)[C@@H](O)[C@H](C)[C@@H]1O[C@@H]([C@@H](CC)C(=O)O)CC[C@@H]1C)[C@H]1O[C@]2(C=C[C@@H](O)[C@]3(CC[C@@](C)([C@H]4CC[C@](O)(CC)[C@H](C)O4)O3)O2)[C@H](C)C[C@@H]1C`, the Potency result in [1], in assay [2], in [3], in [4], in assay [5] and in assay [6] was “inactive” in each case. In addition, in [7], the result was inactive. Also, the Potency is 1.5 µM (active) in [10], 0.944 µM (active) in [18], 1.19 µM (active) in assay [11] and 1.51 µM (active) in assay [12].

With `N[C@H](CC(=O)O)C(=O)O`, the Potency result in assay [1], in assay [2], in assay [3], in assay [4], in assay [5] and in assay [6] was “inactive” in each case. Also, the Potency result in assay [8], in assay [9], in assay [10], in assay [18], in assay [11] and in [12] was “inactive” throughout. For the same molecule, the Potency result in [16] is “inactive”. In assay [7], the molecule was called inactive.

With `OC(CN1CCCCC1)c1cc(-c2ccccc2)on1` (stereo not given), the Potency entry in [1], in [2], in [3], in [4], in [5] and in assay [6] was “inactive” in each case. In addition, the Potency entry in [8], in [9], in assay [10], in [11], in assay [12] and in assay [13] was “inactive” in each case. In addition, the Potency result in [16] and in assay [17] was “inactive” each time. Further, in [7], the result was inactive.

As to `CCCCC(=O)OCC(=O)[C@]1(O)Cc2c(O)c3c(c(O)c2[C@@H](O[C@H]2C[C@H](NC(=O)C(F)(F)F)[C@H](O)[C@H](C)O2)C1)C(=O)c1c(OC)cccc1C3=O`, the Potency result in [1], in [2], in assay [3], in [4], in [5] and in [9] was “inactive” in each case. Also, the Potency result in [12] and in [16] was “inactive” in each case. Moreover, the call in assay [7] was inactive. Also, the Potency in [8] was 7.56 µM (active); in assay [10], 1.5 µM (active); in assay [18], 1.88 µM (active); in [11], 0.211 µM (active).

Consider `Cc1cc(-c2ccc(N=Nc3c(S(=O)(=O)O)cc4cc(S(=O)(=O)O)cc(N)c4c3O)c(C)c2)ccc1N=Nc1c(S(=O)(=O)O)cc2cc(S(=O)(=O)O)cc(N)c2c1O`, for which the Potency result in assay [1], in [2], in assay [3], in assay [4], in [5] and in assay [6] was “inactive” in each case. Besides, the Potency result in assay [8] and in assay [9] was “inactive” each time. The result in assay [7] was inactive. The Potency in assay [10] was 9.44 µM (active); in assay [18] it was 7.5 µM (active); in assay [11] it was 10.6 µM (active); in [16], 13.3 µM (active).

With `CC(C)(CO)[C@@H](O)C(=O)NCCC(=O)NCCSSCCNC(=O)CCNC(=O)[C@H](O)C(C)(C)CO`, the Potency result in [1], in assay [2], in assay [3], in assay [4], in assay [5] and in assay [8] was “inactive” throughout. Also, the Potency entry in [20], in assay [9] and in assay [16] was “inactive” in each case. In [19], the outcome was inactive.

With `OC1OC[C@@H](O)[C@H](O)[C@@H]1O` (stereo not given in full), the Potency entry in assay [1], in assay [2], in [3], in assay [4], in assay [5] and in [9] was “inactive” in each case. The Potency result in assay [10], in [18], in assay [11], in [12] and in [16] was “inactive” in each case. Further, the call in assay [19] was inactive.
